This note sets out measurements from PubChem BioAssay (NCATS).

Each structure is given as a SMILES string. Records with an inconclusive call do not appear. The source made the active and inactive calls. Unless noted, calls come from the whole dose curve; as a rule, active = well fitted curve in either direction with a large enough effect (not every such curve was filed as active); inconclusive = small, poorly fitted or top-dose-only effect, or another doubt; inactive = flat fitted curve, though single readings scatter. Some results are limits rather than exact numbers.

For experiment [1], the target named is Lysosomal acid glucosylceramidase (Homo sapiens) (UniProt P04062). The experiment in a line: Glucocerebrosidase-p2 (AID 348; in the data active = potency below about 10 µM; note: potency is the fitted concentration of half-maximal effect). The following applies: purified GBA, blue fluorogenic substrate, 40 min. In outline:
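Compounds titrated from 0.6 nM upwards against 0.2 nM enzyme in pH 5.9 citric acid/KH2PO4, taurocholate, tween-20; blue fluorogenic substrate 80 uM, 40 min room temperature, stopped and read Ex 365/Em 440 for AC50.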

Experiment [2] in a line: AP1 Signaling Pathway (AID 357).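 Note: ME-180 reporter cells stimulated with EGF at its EC50 level; % is set by controls: 0 for no effect and ±100 for the full control effect.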 Conditions: ME-180 AP-1-bla reporter, EGF-induced, beta-lactamase ratio, 5 h; at 7.69 µM (top of the series) unless noted. In outline: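 Modulation of EGF-driven AP-1 transcription was assessed with a beta-lactamase reporter in ME-180 cells. Compound and EC50 EGF were co-incubated 5 hours at 37 °C before 2.5-hour CCF4 loading at room temperature and dual-emission reading.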

Experiment [3] has as its target Cytochrome P450 1A2 (Homo sapiens) (UniProt P05177). The experiment in a line: p450-cyp1a2 (AID 410; calls by dose curve; note: potency is the fitted concentration of half-maximal effect;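 for activity change, negative = inhibition: -100% = full effect of reference inhibitor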). The following applies: recombinant CYP1A2, luciferin-ME demethylation, luminescence; series mostly up to 57 µM. In outline:
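20nM CYP1A2 with 100uM Luciferin-ME (at Km) in 100mM KPO4; compound preincubated 10 min, NADPH regeneration added, 60 min at room temperature. Luciferin quantified by luminescence after detection reagent; normalized to 57 uM furafylline.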

The nature of experiment [4]: NFAT Signaling Pathway (AID 444).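 Note: carbachol stimulus at about its EC50 of 1 µM final; % is set by controls: 0 for no effect and ±100 for the full control effect.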 The following applies: Jurkat NFAT-bla M1, carbachol, beta-lactamase ratio, 5 h; at 7.69 µM (top of the series) unless noted. In outline:
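Jurkat cells with NFAT-driven β-lactamase reporter and co-expressed M1 receptor, stimulated with carbachol (final 1 uM, ~EC50), compound titration, 5 h at 37 °C. CCF4 loaded 1 h at RT; 460/530 nm ratio gave %activity and AC50.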

Experiment [5] can be described thus: Stat Signaling Pathway (AID 446).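 Note: ME-180 cervical cancer cells given 40 pM IL-6 alongside compound; SIE-controlled beta-lactamase reporter measured as 460/530 nm FRET emission ratio; % is set by controls: 0 for no effect and ±100 for the full control effect.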 Conditions: ME-180 SIE beta-lactamase reporter, IL-6 stimulated, 5 h; at 7.69 µM (top of the series) unless noted. In outline: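 IL-6/STAT signaling read in ME-180 cells via an SIE beta-lactamase reporter. Stimulus was 40 pM IL-6 (its AC50) for 5 hrs, so both activation and inhibition register.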
Experiment [6] concerns the target Glucocorticoid receptor (Homo sapiens) (UniProt P04150). Nature of the experiment: GR-GFP Redistribution (AID 450;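 active = compounds whose dose series gives a full or clear partial fitted curve of increased nuclear translocation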; note: potency is the fitted concentration of half-maximal effect). The following applies: U2OS GR-GFP nuclear translocation, laser cytometry, 2 h.
Experiment [7] shares this target. Nature of the experiment: GR-EFC Redistribution (AID 451; calls by dose curve; note: potency is the fitted concentration of half-maximal effect). Conditions: CHO-K1 GR-EFC translocation, beta-gal luminescence, 2 h. In outline: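 CHO-K1 cells expressing nuclear EA and GR-ED fragments of b-gal; compounds titrated up to 46 uM final, 2 h at 37 C. GR nuclear translocation read as complemented b-gal luminescence after 1 h RT detection.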
The target in experiment [8] is Mitogen-activated protein kinase 10 (Mus musculus) (UniProt Q61831). Nature of the experiment: JNK3 AlphaScreen Assay (AID 530).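 Note: kinase came from lysate of stimulated human HepG2 cells; signal reports phosphorylation of biotinylated GST-cJun 1-79 at Ser73 with 10 µM ATP; % is set by controls: 0 for no effect and ±100 for the full control effect.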 Conditions: JNK3 lysate, c-Jun phosphorylation; series mostly up to 57.1 µM. In outline:
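Pre-activated (IL-1β/TNFα) JNK3 in HepG2 lysates phosphorylates biotin-GST-cJun(1-79), 10 uM ATP; anti-phospho-cJun(Ser73) AlphaScreen read at room temperature, pH 7.6 Tris buffer. Compounds pre-incubated 15 min as titrations.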
Background: In Alpha technology, singlet oxygen from a donor bead excites a nearby acceptor bead.

Experiment [9] addresses 3',5'-cyclic-AMP phosphodiesterase 4B (Homo sapiens) (UniProt Q07343). Nature of the experiment: qHTS Assay for Inhibitors of PDE-IV (AID 607; active = well fitted activation curve with a large enough effect in the main read-out, with a control signal flat, not every such curve was filed as active; note: % of control where 0% means no effect). The following applies: HEK293 ACTOne CNG channel cells, membrane potential fluorescence; series mostly up to 22.9 µM. Put shortly:
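Live HEK293 cells with a modified cyclic nucleotide-gated (CNG) channel report intracellular cAMP via membrane-potential dye fluorescence (ex 535/em 590 nm). Endogenous PDE-IV was targeted. Compounds were tested at up to 22.9 uM final; RO 20-1724 100 uM served as control.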
A general note: In qHTS, concentration-response curves come from the screen itself.

Experiment [10] has as its target Cytochrome P450 3A4 (Homo sapiens) (UniProt P08684). Nature of the experiment: qHTS Assay for Activators of Cytochrome P450 3A4 (AID 885; active = well fitted curve in the direction sought with a large enough effect; an effect the other way counts as inactive or inconclusive; note: nearly all actives have a fitted effect of over 65% in size). Conditions: recombinant CYP3A4, Luciferin-PPXE luminescence, 60 min; series mostly up to 57.1 µM. Put shortly:
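Quantitative HTS format: compounds preincubated with 20nM human CYP3A4 and Luciferin-PPXE substrate at KM, reaction started by NADPH regeneration, stopped after 60 min, luciferase luminescence read 20 min later.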

Experiment [11] in a line: qHTS Assay for Identification of Small Molecule Agonists for Hypoxia Response Element Signaling Pathway (AID 914; active = well fitted activation curve with a large enough effect in the signal ratio, with a control signal flat, not every such curve was filed as active; the % refers to the signal ratio; note: % of control where 0% means no effect). Conditions: ME-180 (cervical carcinoma) HRE-bla reporter, beta-lactamase ratio, CoCl2, 17 h; activation: stronger effect = higher value. In outline:
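HRE-bla ME-180 cells with beta-lactamase reporter under hypoxia response element, compounds with EC50 CoCl2 for 17 hours at 37 C. CCF4 substrate, 460nm/530nm emission ratio gave %Activity; AC50 from titration series.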

The nature of experiment [12]: qHTS Assay for Lipid Storage Modulators (AID 1519; calls by dose curve). The following applies: Drosophila S3 cells, BODIPY lipid droplet/cell ratio, laser cytometry, cells loaded with oleic acid; for activity change, negative = inhibition: at 57.5 µM (top of the series). Put shortly: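 Cells seeded at 5,000 per well were treated with compounds over a concentration series and loaded with oleic acid (400 uM, as added). Lipid droplet fluorescence (488 nm excitation, 500-530 nm channel) was read by laser-scanning cytometry and normalized to 20 uM Triacsin C.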

Experiment [13] has as its target Dual specificity protein kinase CLK4 (Homo sapiens) (UniProt Q9HAZ1). The experiment in a line: qHTS Assay for Inhibitors of CDC-like Kinase 4 (Kinase-Glo Assay) (AID 1770; active = well fitted curve in the direction sought with a large enough effect; an effect the other way counts as inactive or inconclusive; note: % is set by controls: 0 for no effect and ±100 for the full control effect; nearly all actives have a fitted effect of over 65% in size). The following applies: recombinant Clk4, Kinase-Glo ATP depletion luminescence; series mostly up to 66.7 µM. Put shortly: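 Recombinant human Clk4 (25 nM) phosphorylated RS repeat peptide (100 uM) with 1 uM ATP in Tris pH 7.5/MgCl2/EGTA/DTT/Triton buffer for 4.5 h at room temperature. Residual ATP was quantified by Kinase-Glo luciferase luminescence.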

The target is the same in experiment [14]. The experiment in a line: qHTS Assay for Inhibitors of CDC-like Kinase 4 (ADP-Glo Assay) (AID 1771; active = well fitted curve in the direction sought with a large enough effect; an effect the other way counts as inactive or inconclusive; note: % is set by controls: 0 for no effect and ±100 for the full control effect; nearly all actives have a fitted effect of over 70% in size). The following applies: recombinant CLK4, ADP-Glo luminescence; series mostly up to 80 µM. Put shortly: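 25 nM Clk4 with 100 uM RS repeat peptide and 1 uM ATP (final) in buffer with 2 mM MgCl2, 0.5 mM EGTA, 2.5 mM DTT, 0.01% Triton X-100; 1 h at room temperature; ADP-Glo luminescence for ADP formed.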

The target in experiment [15] is Cytochrome P450 2C19 (Homo sapiens) (UniProt P33261). The experiment in a line: qHTS Assay for Inhibitors and Substrates of Cytochrome P450 2C19 (AID 899; active = well fitted curve in the direction sought with a large enough effect; an effect the other way counts as inactive or inconclusive; note: % is set by controls: 0 for no effect and ±100 for the full control effect; nearly all actives have a fitted effect of over 60% in size). The following applies: recombinant CYP2C19, luciferin-H EGE luminescence; series mostly up to 57.1 µM. Put shortly: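 5 nM human CYP2C19 with 10uM Luciferin-H EGE (at KM) in 50mM KPO4, compound preincubated 10 min at 37C, then NADPH regeneration for 60 min at 37C. Luciferin read by luminescence after detection reagent; normalized to 57uM ketoconazole as full inhibition.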

For experiment [16], the target named is Cytochrome P450 2D6 (Homo sapiens) (UniProt P10635). The experiment in a line: qHTS Assay for Inhibitors and Substrates of Cytochrome P450 2D6 (AID 891; active = well fitted curve in the direction sought with a large enough effect; an effect the other way counts as inactive or inconclusive; note: potency is the fitted concentration of half-maximal effect; nearly all actives have a fitted effect of over 60% in size). Conditions: recombinant CYP2D6, luciferin-ME EGE luminescence; series mostly up to 57.1 µM. Put shortly: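 Human CYP2D6 (5 nM) with 30 uM Luciferin-ME EGE (at Km) in 100 mM KPO4, compound preincubated 10 min, then NADPH regeneration system for 60 min at room temperature. Luciferin read by luminescence; normalized to 1.43 uM quinidine.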

The mark [17] stands for this setting: measured here: cell count channel max response.
[18] abbreviates: measured here: lipid channel max response.

Sequence of Lysosomal acid glucosylceramidase (Homo sapiens) (P04062 whole entry, looked up): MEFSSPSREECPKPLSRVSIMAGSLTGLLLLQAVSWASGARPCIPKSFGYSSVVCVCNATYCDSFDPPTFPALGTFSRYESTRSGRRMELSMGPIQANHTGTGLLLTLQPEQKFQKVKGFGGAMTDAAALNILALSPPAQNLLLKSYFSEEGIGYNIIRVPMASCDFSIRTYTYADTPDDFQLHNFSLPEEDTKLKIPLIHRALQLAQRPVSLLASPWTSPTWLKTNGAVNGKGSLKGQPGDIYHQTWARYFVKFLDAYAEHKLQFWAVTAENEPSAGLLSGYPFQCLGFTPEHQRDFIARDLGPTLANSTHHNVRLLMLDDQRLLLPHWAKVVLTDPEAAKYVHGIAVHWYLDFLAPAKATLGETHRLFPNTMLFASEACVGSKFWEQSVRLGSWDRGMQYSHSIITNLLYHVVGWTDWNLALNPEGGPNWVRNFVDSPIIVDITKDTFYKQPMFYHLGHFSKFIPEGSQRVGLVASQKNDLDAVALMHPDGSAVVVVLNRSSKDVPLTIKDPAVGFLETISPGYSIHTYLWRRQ
Sequence of Glucocorticoid receptor (Homo sapiens) (P04150 whole entry, looked up, the tested form may be a part): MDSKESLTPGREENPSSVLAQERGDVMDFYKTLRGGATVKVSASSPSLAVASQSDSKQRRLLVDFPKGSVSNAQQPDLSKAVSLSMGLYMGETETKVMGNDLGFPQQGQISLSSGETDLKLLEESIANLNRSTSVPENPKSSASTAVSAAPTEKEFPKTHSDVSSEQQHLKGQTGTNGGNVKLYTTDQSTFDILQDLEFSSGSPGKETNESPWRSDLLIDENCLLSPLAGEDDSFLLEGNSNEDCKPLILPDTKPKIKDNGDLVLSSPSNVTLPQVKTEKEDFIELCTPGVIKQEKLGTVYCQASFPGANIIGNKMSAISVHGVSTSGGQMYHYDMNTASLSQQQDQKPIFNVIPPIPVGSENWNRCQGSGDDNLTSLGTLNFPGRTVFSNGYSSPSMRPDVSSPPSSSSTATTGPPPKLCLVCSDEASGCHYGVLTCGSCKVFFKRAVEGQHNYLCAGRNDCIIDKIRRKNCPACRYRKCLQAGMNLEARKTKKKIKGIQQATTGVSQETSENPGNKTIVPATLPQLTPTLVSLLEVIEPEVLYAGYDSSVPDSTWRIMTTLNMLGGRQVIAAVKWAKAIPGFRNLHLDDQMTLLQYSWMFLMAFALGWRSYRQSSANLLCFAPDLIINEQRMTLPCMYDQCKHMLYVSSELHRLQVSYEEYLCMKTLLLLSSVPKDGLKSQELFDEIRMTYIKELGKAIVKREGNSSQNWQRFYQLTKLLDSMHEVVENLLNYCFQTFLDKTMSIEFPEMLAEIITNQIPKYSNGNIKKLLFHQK
Sequence of Cytochrome P450 3A4 (Homo sapiens) (P08684 whole entry, looked up): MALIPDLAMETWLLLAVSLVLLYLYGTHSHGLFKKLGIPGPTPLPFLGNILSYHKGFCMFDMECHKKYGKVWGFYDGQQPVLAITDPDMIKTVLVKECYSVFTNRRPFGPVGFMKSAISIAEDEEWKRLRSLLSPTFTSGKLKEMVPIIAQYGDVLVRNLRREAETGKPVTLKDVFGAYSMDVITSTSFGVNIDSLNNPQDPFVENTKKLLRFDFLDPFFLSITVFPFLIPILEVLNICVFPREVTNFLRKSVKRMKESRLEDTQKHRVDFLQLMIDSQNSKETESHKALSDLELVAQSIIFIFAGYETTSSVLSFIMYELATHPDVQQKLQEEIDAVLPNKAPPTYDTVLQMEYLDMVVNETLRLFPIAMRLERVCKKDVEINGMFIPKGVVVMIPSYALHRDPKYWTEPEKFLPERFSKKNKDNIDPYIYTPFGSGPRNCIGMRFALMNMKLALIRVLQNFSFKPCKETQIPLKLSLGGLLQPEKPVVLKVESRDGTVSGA
Sequence of 3',5'-cyclic-AMP phosphodiesterase 4B (Homo sapiens) (Q07343 whole entry, looked up): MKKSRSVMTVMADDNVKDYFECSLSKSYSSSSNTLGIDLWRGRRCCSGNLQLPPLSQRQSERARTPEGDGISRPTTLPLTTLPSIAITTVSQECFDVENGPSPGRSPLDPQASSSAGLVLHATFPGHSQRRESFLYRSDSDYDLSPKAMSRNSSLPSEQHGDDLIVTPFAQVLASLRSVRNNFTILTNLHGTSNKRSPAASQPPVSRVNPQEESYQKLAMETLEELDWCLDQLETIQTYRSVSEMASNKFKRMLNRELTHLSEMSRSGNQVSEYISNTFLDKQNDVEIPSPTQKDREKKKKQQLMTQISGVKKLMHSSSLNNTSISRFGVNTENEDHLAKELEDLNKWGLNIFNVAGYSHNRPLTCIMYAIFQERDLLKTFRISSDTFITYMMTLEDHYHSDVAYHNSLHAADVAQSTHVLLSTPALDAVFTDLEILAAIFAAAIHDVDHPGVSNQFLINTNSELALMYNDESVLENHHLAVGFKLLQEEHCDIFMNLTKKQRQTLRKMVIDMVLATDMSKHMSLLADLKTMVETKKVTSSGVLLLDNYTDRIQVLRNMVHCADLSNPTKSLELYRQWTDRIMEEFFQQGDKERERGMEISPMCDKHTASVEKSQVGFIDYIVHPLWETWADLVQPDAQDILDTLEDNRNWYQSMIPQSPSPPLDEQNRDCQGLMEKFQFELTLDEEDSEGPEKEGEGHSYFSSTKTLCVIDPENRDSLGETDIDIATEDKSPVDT
Sequence of Cytochrome P450 1A2 (Homo sapiens) (P05177 whole entry, looked up): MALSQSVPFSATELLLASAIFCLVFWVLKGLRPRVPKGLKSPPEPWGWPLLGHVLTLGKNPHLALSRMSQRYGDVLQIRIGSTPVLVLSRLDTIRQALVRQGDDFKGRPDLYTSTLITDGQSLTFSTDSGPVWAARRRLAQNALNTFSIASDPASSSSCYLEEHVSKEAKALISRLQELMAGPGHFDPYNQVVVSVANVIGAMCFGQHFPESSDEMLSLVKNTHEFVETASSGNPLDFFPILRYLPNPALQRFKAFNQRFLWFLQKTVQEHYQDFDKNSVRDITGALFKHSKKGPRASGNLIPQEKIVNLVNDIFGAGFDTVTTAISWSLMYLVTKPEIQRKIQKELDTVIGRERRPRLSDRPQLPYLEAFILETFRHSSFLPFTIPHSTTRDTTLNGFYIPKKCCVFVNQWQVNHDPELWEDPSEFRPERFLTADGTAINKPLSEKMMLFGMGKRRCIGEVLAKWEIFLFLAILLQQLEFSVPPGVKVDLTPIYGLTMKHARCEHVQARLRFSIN
Sequence of Dual specificity protein kinase CLK4 (Homo sapiens) (Q9HAZ1 whole entry, looked up): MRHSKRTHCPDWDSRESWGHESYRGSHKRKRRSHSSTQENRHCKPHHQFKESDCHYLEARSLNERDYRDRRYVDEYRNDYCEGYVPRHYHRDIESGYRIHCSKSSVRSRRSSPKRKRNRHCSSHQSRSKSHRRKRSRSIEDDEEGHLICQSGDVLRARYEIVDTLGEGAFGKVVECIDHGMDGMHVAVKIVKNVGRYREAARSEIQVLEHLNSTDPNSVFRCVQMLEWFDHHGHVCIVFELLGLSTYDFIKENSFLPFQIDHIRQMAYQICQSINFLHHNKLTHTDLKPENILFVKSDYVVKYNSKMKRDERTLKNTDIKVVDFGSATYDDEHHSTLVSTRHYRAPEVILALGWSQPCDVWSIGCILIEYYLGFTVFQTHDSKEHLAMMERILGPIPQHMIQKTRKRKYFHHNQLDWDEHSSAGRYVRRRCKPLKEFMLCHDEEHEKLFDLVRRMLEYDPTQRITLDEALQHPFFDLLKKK
Sequence of Cytochrome P450 2C19 (Homo sapiens) (P33261 whole entry, looked up): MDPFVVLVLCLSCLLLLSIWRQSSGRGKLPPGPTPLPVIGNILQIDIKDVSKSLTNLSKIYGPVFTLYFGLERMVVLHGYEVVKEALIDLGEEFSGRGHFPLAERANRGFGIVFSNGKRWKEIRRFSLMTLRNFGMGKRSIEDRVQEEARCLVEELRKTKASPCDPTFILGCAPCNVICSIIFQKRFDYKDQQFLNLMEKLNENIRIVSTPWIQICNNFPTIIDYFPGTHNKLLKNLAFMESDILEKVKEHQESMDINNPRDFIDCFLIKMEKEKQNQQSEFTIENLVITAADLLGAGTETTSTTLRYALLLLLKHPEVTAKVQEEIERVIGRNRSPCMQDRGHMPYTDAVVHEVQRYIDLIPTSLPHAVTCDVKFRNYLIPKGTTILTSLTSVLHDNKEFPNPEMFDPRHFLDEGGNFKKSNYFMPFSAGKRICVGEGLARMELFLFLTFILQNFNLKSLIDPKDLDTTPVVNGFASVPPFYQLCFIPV
Sequence of Cytochrome P450 2D6 (Homo sapiens) (P10635 whole entry, looked up): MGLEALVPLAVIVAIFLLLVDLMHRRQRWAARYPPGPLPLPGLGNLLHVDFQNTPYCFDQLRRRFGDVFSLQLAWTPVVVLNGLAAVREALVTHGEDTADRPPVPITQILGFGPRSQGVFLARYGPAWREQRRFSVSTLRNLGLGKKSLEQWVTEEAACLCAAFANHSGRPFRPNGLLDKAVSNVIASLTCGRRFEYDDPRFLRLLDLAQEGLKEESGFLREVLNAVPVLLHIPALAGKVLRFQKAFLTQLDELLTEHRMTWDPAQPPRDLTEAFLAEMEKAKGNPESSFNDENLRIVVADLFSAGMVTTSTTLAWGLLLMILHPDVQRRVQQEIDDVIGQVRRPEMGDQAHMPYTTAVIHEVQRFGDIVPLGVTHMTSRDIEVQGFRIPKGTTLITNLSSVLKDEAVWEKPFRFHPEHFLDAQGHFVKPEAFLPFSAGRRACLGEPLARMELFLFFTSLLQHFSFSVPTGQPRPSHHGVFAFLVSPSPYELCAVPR

Take `CN1CCN(c2ncc3nc(CCc4ccccc4)c(=O)n(C4CC4)c3n2)CC1`: the Potency is > 11.4 µM (inactive) in experiment [1], 12.6 µM (active) in experiment [3], > 9.22 µM (inactive) in experiment [6] and > 46 µM (inactive) in experiment [7]. Besides, the activity change, negative = inhibition was 10.3% (inactive) in experiment [2], 15.1% (inactive) in experiment [4] and 1.8% (inactive) in [12]. The activity, negative = inhibition in experiment [5] was -7.8% (inactive). Also, the outcome in experiment [8] was inactive. For the same compound, the Potency entry in experiment [9], in [10], in experiment [13] and in [14] was “inactive” throughout. The activation in [11] is -5.15% (inactive). Moreover, the max response in experiment [12] (setting [17]) is 15.9%; in experiment [12] (setting [18]), 14.9%.
With `COc1ccc(NC(=O)N2CCCC3(CCNCC3)C2)cc1`, the Potency in experiment [1] was > 11.4 µM (inactive); in experiment [7], > 46 µM (inactive). Moreover, the activity change, negative = inhibition is -1.83% (inactive) in experiment [2], 1.68% (inactive) in experiment [4] and 4.28% (inactive) in [12]. Moreover, the Potency entry in [3], in experiment [9], in experiment [10] and in experiment [15] was “inactive” throughout. Further, the activity, negative = inhibition in experiment [5] was 5.73% (inactive). In experiment [8], the result was inactive. In addition, the max response in [12] (setting [17]) was -5.9%; in [12] (setting [18]), 0.941%.
In the case of `COc1ccccc1CN1CC[C@@]2(CCCN(S(C)(=O)=O)C2)C1`, the Potency in [1] was > 11.4 µM (inactive); in experiment [7], > 46 µM (inactive); in [16] it was 0.316 µM (active). Also, the activity change, negative = inhibition was 1.48% (inactive) in [2], -16.9% (inactive) in experiment [4] and 4.56% (inactive) in [12]. Moreover, the Potency entry in experiment [3], in experiment [9] and in experiment [10] was “inactive” throughout. Besides, the activity, negative = inhibition in experiment [5] is 5.92% (inactive). In addition, the compound was classed as inactive in [8]. Further, the max response in experiment [12] (setting [17]) is 7.77%; in [12] (setting [18]), 13.7%.
